According to PubChem BioAssay (NCATS):
Values joined by “and” are separate entries in the source; they are usually repeats but may differ in a detail not shown here. Equal entries are not always repeated. Records with an inconclusive call do not appear. Active and inactive are the calls of the source. Unless noted, calls follow the shape of the full dose curve.

Tests used:
[1] = Cell Viability - MRC5 (AID 434); conditions: MRC5 lung fibroblast viability, qHTS;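 also: potency is read from the fitted curve at half-maximal effect; cells exposed to compound for 40 hours at 37 °C; potency reflects cytotoxicity seen as loss of intracellular ATP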
Procedure, shortened: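 ATP luminescence read-out (CellTiter-Glo, 20 min RT) after 40 hr, 37 °C compound exposure of 1500 MRC5 cells/well. Data normalized to DMSO (basal) and 100 uM tamoxifen (100% inhibition); AC50 from standard Hill equation.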

[2] = target: Mitogen-activated protein kinase 10 (Mus musculus) (UniProt Q61831); experiment: JNK3 AlphaScreen Assay (AID 530; active = well fitted curve in either direction with a large enough effect, not every such curve was filed as active;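 also: kinase came from lysate of stimulated human HepG2 cells; signal reports phosphorylation of biotinylated GST-cJun 1-79 at Ser73 with 10 µM ATP; % is scaled to controls: 0 for no effect and ±100 for the full control effect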); conditions: JNK3 lysate, c-Jun phosphorylation; series mostly up to 57.1 µM
Procedure, shortened: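 Activity was read by AlphaScreen after JNK3-containing HepG2 lysate (cytokine pre-activated) phosphorylated biotinylated GST-cJun with 10 uM ATP at room temperature. Phospho-Ser73 cJun antibody with Protein-A acceptor beads provided detection.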

[3] = Cell Viability - NIH 3T3 (AID 541; active = well fitted curve in the direction sought with a large enough effect; an effect the other way counts as inactive or inconclusive;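 also: cells exposed to compound for 40 hours; nearly all actives have a fitted effect of over 25% in size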; also: potency is read from the fitted curve at half-maximal effect;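 as to activity change, negative = cytotoxicity: plate controls were DMSO alone for no effect and tamoxifen positive control for full effect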); conditions: NIH 3T3 cell viability, qHTS; activity change, negative = cytotoxicity: at 92.2 µM (top of the series)
Procedure, shortened: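 Cells seeded at 1000/well, rested 5 hr at 37 °C, then dosed and incubated 40 hr at 37 °C. CellTiter-Glo added, 20 min room temperature, luminescence read. AC50 by Hill fit.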

[4] = MultiTox-Fluor Cytotoxicity Assay - LYMP1-002 - Dead Cells (AID 960; active = well fitted curve in the direction sought with a large enough effect; an effect the other way counts as inactive or inconclusive; also: nearly all actives have a fitted effect of over 60% in size; also: potency is read from the fitted curve at half-maximal effect); conditions: LYMP1-002 lymphoblastoid cells, dead-cell protease fluorescence; series mostly up to 46.1 µM
Procedure, shortened: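 Cells were plated, rested 5 hr, then treated with compound dilution series for 16 hr at 37 C. After adding substrate reagent and 60 min at room temperature, dead-cell protease fluorescence gave concentration-response curves fitted by the Hill equation.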

[5] = qHTS assay for small molecule antagonists of peroxisome proliferator-activated receptor delta signaling (AID 588535; active = well fitted inhibition curve with a large enough effect in the signal ratio, with a control signal flat, not every such curve was filed as active; the % refers to the signal ratio;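 as to max response: cells co-treated with a PPAR-delta agonist as stimulator during compound exposure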); conditions: HEK293T PPARd-UAS-bla, beta-lactamase FRET ratio, 18 h; 460 nm channel
Procedure, shortened: (§1)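 Fluorescence from CCF4-loaded GeneBLAzer PPAR-delta-UAS-bla HEK293T cells (2 hrs RT loading) quantified reporter inhibition after an 18 hr, 37 C compound exposure across a titration.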

[6] = target: Peroxisome proliferator-activated receptor delta (Homo sapiens) (UniProt Q03181); experiment: as above; conditions: HEK293T PPARd-UAS-bla, beta-lactamase FRET ratio, 18 h; series mostly up to 76.7 µM
Chain of Peroxisome proliferator-activated receptor delta (Homo sapiens) (Q03181 whole entry, looked up): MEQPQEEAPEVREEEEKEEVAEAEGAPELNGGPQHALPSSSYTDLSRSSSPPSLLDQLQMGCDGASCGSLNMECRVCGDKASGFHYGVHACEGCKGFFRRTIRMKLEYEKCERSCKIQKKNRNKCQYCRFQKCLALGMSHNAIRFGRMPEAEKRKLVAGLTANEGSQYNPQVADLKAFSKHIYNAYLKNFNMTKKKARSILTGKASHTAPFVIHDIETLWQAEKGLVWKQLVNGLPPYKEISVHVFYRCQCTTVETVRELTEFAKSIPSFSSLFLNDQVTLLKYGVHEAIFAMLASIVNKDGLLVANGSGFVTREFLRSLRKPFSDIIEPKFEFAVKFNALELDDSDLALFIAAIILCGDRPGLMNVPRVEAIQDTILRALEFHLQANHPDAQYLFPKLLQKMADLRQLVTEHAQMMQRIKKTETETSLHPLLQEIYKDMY
Procedure, shortened: as §1

[7] = target: Peroxisome proliferator-activated receptor gamma (Homo sapiens) (UniProt P37231); experiment: qHTS assay for small molecule agonists of peroxisome proliferator-activated receptor gamma signaling (AID 588536; active = well fitted curve in the direction sought with a large enough effect in the signal ratio, with a control signal flat, not every such curve was filed as active; the % refers to the signal ratio;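 also: 0% = DMSO basal wells and 100% = rosiglitazone at 2 µM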); conditions: HEK293 PPARg-UAS-bla, beta-lactamase ratio, 16 h, percent of rosiglitazone response, DMSO as zero; series mostly up to 76.7 µM
Chain of Peroxisome proliferator-activated receptor gamma (Homo sapiens) (P37231 whole entry, looked up): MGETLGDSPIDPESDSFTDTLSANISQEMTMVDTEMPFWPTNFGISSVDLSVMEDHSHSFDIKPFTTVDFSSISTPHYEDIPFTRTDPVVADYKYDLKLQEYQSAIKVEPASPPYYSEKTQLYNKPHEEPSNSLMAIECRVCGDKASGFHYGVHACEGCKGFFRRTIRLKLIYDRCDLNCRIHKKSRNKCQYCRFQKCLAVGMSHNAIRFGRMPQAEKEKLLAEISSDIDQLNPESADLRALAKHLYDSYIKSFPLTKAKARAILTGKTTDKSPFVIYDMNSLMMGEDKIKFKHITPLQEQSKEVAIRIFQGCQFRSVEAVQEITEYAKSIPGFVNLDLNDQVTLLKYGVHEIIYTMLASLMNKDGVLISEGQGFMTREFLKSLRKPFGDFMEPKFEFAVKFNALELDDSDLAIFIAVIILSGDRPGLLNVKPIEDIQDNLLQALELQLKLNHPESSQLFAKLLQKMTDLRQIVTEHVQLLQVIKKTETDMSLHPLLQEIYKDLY
Procedure, shortened: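 Beta-lactamase reporter read-out: CCF4 fluorescence (ex 405, em 460/530 nm) after 2 h at RT. HEK293 GeneBLAzer cells were treated for 16 h at 37 C. Hill fits gave EC50 and efficacy versus 2 uM rosiglitazone (100%) and DMSO (0%).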

[8] = target: Peroxisome proliferator-activated receptor gamma (Homo sapiens) (UniProt P37231); experiment: qHTS assay for small molecule antagonists of peroxisome proliferator-activated receptor gamma signaling (AID 588537; active = well fitted inhibition curve with a large enough effect in the signal ratio, with a control signal flat, not every such curve was filed as active; the % refers to the signal ratio;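 also: reporter cells co-stimulated with 50 nM rosiglitazone agonist during compound treatment; % of control where 0% means no effect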); conditions: HEK293 PPARg-UAS-bla, beta-lactamase ratio, antagonist mode; series mostly up to 76.8 µM
Procedure, shortened: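 Fluorescence at 460 and 530 nm (405 nm excitation) reported beta-lactamase cleavage of CCF4 after 2 h room-temperature loading. HEK293 reporter cells in 1% charcoal/dextran-treated FBS had received compound and rosiglitazone for 16 h.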

[9] = target: Vitamin D3 receptor (Homo sapiens) (UniProt P11473); experiment: qHTS assay for small molecule antagonists of vitamin D receptor signaling (AID 588541); conditions: HEK293T VDR-UAS-bla, beta-lactamase ratio, antagonist mode; series mostly up to 76.7 µM;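 also: receptor activated by calcitriol during compound treatment; % is scaled to controls: 0 for no effect and ±100 for the full control effect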
Chain of Vitamin D3 receptor (Homo sapiens) (P11473 whole entry, looked up): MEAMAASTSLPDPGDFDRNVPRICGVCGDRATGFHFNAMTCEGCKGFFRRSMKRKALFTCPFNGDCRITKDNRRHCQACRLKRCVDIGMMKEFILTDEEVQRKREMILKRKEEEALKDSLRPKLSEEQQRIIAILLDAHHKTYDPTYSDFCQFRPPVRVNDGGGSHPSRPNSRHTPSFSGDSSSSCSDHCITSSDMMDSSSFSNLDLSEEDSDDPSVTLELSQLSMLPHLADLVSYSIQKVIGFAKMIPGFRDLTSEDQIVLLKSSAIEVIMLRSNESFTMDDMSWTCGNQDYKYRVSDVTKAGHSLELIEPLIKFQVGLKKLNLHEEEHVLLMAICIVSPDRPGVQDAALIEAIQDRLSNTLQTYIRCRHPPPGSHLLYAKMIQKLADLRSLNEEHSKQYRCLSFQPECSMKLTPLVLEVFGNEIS
Procedure, shortened: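 VDR-UAS-bla HEK293T cells in 2% charcoal-stripped FBS were stimulated with 1-alpha,25-dihydroxyvitamin D3 (3 nM final) plus compound for 16 h at 37 C. The beta-lactamase CCF4 readout was normalized to 50 nM agonist and DMSO, and Hill fits gave IC50.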

[10] = target: Vitamin D3 receptor (Homo sapiens) (UniProt P11473); experiment: qHTS assay for small molecule agonists of vitamin D receptor signaling (AID 588543); conditions: HEK293T VDR-UAS-bla, beta-lactamase ratio, 16 h; series mostly up to 76.8 µM;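 also: 0% = DMSO basal and 100% = reference agonist control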
Procedure, shortened: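 Agonist-mode beta-lactamase reporter: HEK293T VDR-UAS-bla cells in charcoal-stripped 2% FBS, compound series 16 h 37 C, CCF4 2 h RT. EC50 from Hill fit, scaled against DMSO and 50 nM calcitriol control.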

[11] = qHTS assay for small molecule antagonists of the retinoid-related orphan receptor gamma (ROR-gamma) signaling pathway - cell viability counter screen (AID 720652; active = well fitted curve in the direction sought with a large enough effect in the repeat runs; an effect the other way counts as inactive or inconclusive;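 also: CHO reporter cells with doxycycline-induced ROR-gamma expression; compound exposure lasted 16 hr before ATP read; % is scaled to controls: 0 for no effect and ±100 for the full control effect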); conditions: RORgamma reporter cell line viability counter screen; series mostly up to 92.2 µM
Procedure, shortened: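 Steps: seed CHO cells bearing TET-inducible ROR and ROR response element-luciferase; rest 5 hr at 37 C; add compound, then doxycycline; incubate 16 hr; add CellTiter-Glo and read luminescence as ATP-based viability.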

[12] = target: Thyroid hormone receptor beta (Homo sapiens) (UniProt P10828); experiment: qHTS assay for small molecule antagonists of thyroid hormone receptor beta signaling (AID 588547; active = well fitted inhibition curve with a large enough effect in the signal ratio, with a control signal flat, not every such curve was filed as active; the % refers to the signal ratio;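 also: cells stimulated with 0.4 nM T3 agonist during compound exposure; % is scaled to controls: 0 for no effect and ±100 for the full control effect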); conditions: TR-UAS-bla HEK293, beta-lactamase ratio, antagonist mode, 18 h
Chain of Thyroid hormone receptor beta (Homo sapiens) (P10828 whole entry, looked up): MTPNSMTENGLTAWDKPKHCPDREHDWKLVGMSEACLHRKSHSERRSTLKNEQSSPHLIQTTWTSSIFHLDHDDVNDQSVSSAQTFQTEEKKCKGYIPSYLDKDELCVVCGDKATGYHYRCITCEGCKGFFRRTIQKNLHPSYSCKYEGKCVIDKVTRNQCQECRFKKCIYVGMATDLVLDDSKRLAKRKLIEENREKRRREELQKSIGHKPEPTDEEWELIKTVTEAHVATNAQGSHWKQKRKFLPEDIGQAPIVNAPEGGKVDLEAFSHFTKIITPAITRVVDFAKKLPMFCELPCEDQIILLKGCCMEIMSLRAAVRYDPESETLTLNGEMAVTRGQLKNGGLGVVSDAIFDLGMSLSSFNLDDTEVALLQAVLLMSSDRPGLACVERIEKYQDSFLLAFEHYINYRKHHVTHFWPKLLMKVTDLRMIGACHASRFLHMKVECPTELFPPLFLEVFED
Procedure, shortened: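 TR-UAS-bla GripTite HEK293 cells in 2% charcoal/dextran FBS medium; compounds 0.59 nM to 92 uM with T3 at 0.4nM final, 18 h at 37 C. Beta-lactamase read by CCF4 fluorescence (460/530 nm); Hill fits gave IC50 and efficacy.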

[13] = Cell Viability - LYMP2-001 (AID 921; active = well fitted curve in the direction sought with a large enough effect; an effect the other way counts as inactive or inconclusive;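 also: 0% = DMSO only and full inhibition = tetraoctylammonium bromide control wells; nearly all actives have a fitted effect of over 70% in size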); conditions: LYMP2-001 lymphoblastoid cell viability; series mostly up to 92.2 µM
Procedure, shortened: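 Cellular ATP loss read by luciferase luminescence after 24 h compound exposure at 37 C in complete medium. LYMP2-001 lymphoblastoid cells, 2500/well; qHTS concentration-response data fitted with Hill equation for AC50.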

[14] = target: Glucocorticoid receptor (Homo sapiens) (UniProt P04150); experiment: qHTS assay for small molecule agonists of glucocorticoid receptor signaling (AID 588532; active = well fitted curve in the direction sought with a large enough effect in the signal ratio, with a control signal flat; the % refers to the signal ratio;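 also: 100% = dexamethasone at 0.1 µM and 0% = DMSO only wells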); conditions: HeLa MMTV-bla, beta-lactamase ratio, agonist, 18 h; stronger effect = higher value; percent of dexamethasone control, DMSO zero
Chain of Glucocorticoid receptor (Homo sapiens) (P04150 whole entry, looked up): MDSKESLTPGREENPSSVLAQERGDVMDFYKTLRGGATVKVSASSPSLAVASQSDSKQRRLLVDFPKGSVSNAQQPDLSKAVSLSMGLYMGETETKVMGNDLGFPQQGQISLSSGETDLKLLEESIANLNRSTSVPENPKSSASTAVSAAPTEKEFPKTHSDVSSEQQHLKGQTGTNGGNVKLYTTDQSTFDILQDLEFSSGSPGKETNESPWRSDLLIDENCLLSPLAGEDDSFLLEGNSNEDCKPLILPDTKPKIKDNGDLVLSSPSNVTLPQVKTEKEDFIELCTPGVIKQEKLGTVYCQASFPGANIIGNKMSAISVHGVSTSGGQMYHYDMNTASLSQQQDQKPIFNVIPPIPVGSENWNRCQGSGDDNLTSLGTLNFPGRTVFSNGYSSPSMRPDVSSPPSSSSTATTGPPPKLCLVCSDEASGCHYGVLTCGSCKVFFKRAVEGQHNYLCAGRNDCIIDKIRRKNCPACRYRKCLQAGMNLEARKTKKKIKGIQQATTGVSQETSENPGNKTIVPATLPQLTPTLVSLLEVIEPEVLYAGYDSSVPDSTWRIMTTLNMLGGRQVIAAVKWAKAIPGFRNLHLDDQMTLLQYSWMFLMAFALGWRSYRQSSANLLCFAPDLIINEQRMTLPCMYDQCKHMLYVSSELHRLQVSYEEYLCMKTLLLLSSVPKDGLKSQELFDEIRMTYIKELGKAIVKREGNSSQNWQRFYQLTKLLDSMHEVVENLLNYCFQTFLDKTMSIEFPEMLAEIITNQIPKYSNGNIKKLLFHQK
Procedure, shortened: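 MMTV-bla HeLa beta-lactamase reporter cells in 1% charcoal/dextran FBS medium, compounds up to 92 uM for 18 h at 37 C, CCF4 readout; normalized to 0.1 uM dexamethasone (100%), EC50 and efficacy from Hill fits.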

[15] = target: Glucocorticoid receptor (Homo sapiens) (UniProt P04150); experiment: qHTS assay for small molecule antagonists of glucocorticoid receptor signaling (AID 588533; active = well fitted inhibition curve with a large enough effect in the signal ratio, with a control signal flat, not every such curve was filed as active; the % refers to the signal ratio; also: % is scaled to controls: 0 for no effect and ±100 for the full control effect); conditions: HeLa MMTV-bla, GRE beta-lactamase ratio, antagonist mode, 18 h; series mostly up to 76.8 µM
Procedure, shortened: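 Antagonist-mode qHTS: compound titrations added to GRE-bla HeLa cells, then dexamethasone 2 nM final; 18 h, 37 C. CCF4 FRET fluorescence normalized to dexamethasone and DMSO; IC50 from Hill fit.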

[16] = qHTS assay for small molecule activators of the nuclear factor-kappa B (NF-kB) signaling pathway (AID 651749; active = well fitted activation curve with a large enough effect in the signal ratio; the % refers to the signal ratio; also: % of control where 0% means no effect); conditions: NF-kB-bla ME-180 cells, beta-lactamase FRET ratio, 16 h; stronger effect = higher value
Procedure, shortened: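 In this qHTS format, compounds acting as activators increase NF-kB-driven beta-lactamase in ME-180 cells, measured as disrupted FRET after 16 hr exposure at 37C and 5% CO2.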

[17] = Cell Viability - HepG2 (AID 433); conditions: qHTS;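 also: potency is read from the fitted curve at half-maximal effect; cells exposed to compound for 40 hours; potency for ATP loss meaning cytotoxicity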
Procedure, shortened: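 Cytotoxicity read as ATP loss (CellTiter-Glo luminescence) after 40 hr compound exposure of HepG2, 1500 cells/well, 37 °C. AC50 by Hill equation; 0% set by DMSO, 100% inhibition by 100 uM tamoxifen.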

[18] = target: Estrogen receptor (Homo sapiens) (UniProt P03372); experiment: qHTS assay for small molecule agonists of estrogen receptor alpha signaling (AID 588514); conditions: ER-alpha-UAS-bla HEK293, beta-lactamase ratio, 18 h; series mostly up to 76.8 µM;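 also: 0% = vehicle only and 100% = reference agonist; nearly all actives have a fitted effect of over 70% in size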
Chain of Estrogen receptor (Homo sapiens) (P03372 whole entry, looked up): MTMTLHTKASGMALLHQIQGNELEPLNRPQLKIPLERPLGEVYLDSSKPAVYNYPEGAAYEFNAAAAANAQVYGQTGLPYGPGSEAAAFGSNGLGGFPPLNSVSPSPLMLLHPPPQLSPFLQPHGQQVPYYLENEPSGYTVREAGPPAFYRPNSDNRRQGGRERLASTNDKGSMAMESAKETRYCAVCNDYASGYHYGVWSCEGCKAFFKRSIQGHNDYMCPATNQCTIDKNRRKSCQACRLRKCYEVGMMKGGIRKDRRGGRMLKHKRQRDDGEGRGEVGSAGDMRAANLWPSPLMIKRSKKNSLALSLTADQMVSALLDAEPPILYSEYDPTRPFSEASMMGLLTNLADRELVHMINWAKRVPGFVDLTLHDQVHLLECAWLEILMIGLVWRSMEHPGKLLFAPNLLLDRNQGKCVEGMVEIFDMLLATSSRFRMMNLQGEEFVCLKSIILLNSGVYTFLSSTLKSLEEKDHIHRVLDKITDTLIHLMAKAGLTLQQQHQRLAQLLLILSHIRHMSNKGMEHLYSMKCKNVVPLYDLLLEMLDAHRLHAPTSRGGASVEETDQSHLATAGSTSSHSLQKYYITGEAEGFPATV
Procedure, shortened: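 Efficacy is expressed against 20 nM 17-beta-estradiol (100%) and DMSO basal (0%); EC50 from Hill equation. Assay: beta-lactamase reporter in ER-alpha-UAS-bla HEK 293 cells, 18 h compound incubation, CCF4 detection.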

[19] = qHTS assay to identify small molecules that stimulate interleukin-8 (IL-8) secretion (AID 651758; active = well fitted activation curve with a large enough effect in the signal ratio; the % refers to the signal ratio; also: potency is read from the fitted curve at half-maximal effect; as to activation: 0% is about no effect); conditions: HTRF ratio (665/615); series mostly up to 92.2 µM
Procedure, shortened: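 Compounds are added to THP-1 cells (2000 per well) and left 16 hrs at 37 C. A labeled anti-IL-8 antibody pair is then added, and IL-8 secretion is measured by time-resolved FRET after 1-3 hrs at room temperature.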

[20] = qHTS assay for small molecule agonists of the antioxidant response element (ARE) signaling pathway (AID 651741; active = well fitted activation curve with a large enough effect in the signal ratio; the % refers to the signal ratio; also: potency is read from the fitted curve at half-maximal effect); conditions: HepG2 ARE-bla reporter, beta-lactamase FRET ratio, 16 h; series mostly up to 96 µM
Procedure, shortened: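 Stably integrated ARE-beta-lactamase reporter HepG2 cells; 16 h compound incubation, 37 C; LiveBLAzer FRET substrate 2 h at room temperature; fluorescence intensity.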

Nc1cc(Cl)cc(Cl)c1
-13.8%: max response [5]
inactive: Potency [1] > 92 µM | Potency [2] | Potency [3] | Potency [4] | outcome [6] | outcome [7] | Potency [8] | outcome [9] | outcome [10] | Potency [11]

CC(=O)NNc1ccccc1
inactive: Potency [1] > 92 µM | Potency [2] | Potency [3] | outcome [6] | outcome [7] | outcome [9] | outcome [10] | activity change % (negative = inhibition) [12] -1.14% | Potency [11]
50%: max response [5]

CCN(CC)CCO
24%: max response [5]
inactive: Potency [1] > 92 µM | Potency [2] | Potency [13] | Potency [4] | activation [14] 6.4% | outcome [15] | outcome [6] | Potency [8] | activity change % (negative = inhibition) [12] -7.98% | activation [16] -0.22% | Potency [11]

O=[N+]([O-])c1ccc2c3c(cccc13)CC2
inactive: Potency [17] > 92 µM | Potency [2] | Potency [18] | activation [14] -4.28% and -4.51% | outcome [15] | outcome [6] | Potency [8] | outcome [9] | activity change % (negative = inhibition) [12] -2.33% and 7.31% | activation [16] -1.76% and -1.52% | Potency [19]
24.6%: max response [5]

OCCOCCO
inactive: Potency [1] > 92 µM | Potency [2] | Potency [3] | Potency [13] | Potency [4] | Potency [18] | activation [14] -0.687% | outcome [15] | outcome [6] | outcome [7] | Potency [8] | outcome [9] | outcome [10] | activity change % (negative = inhibition) [12] -14.9% | Potency [19]
5.13%: max response [5]

CCSC(=O)N1CCCCCC1
inactive: Potency [17] > 92 µM | Potency [3] | Potency [4] | Potency [18] | outcome [6] | outcome [7] | Potency [8] | outcome [9] | activation [16] 0.506% and -0.843% | Potency [11]
-18%: max response [5]

c1ccc(Nc2ccc(Nc3ccccc3)cc2)cc1
inactive: Potency [17] > 92 µM | outcome [6] | outcome [9] | outcome [10] | Potency [11]
91.4%: max response [5]

CCN(CC)N=O
inactive: Potency [1] > 92 µM | Potency [2] | Potency [3] | Potency [13] | Potency [4] | Potency [8] | outcome [9] | outcome [10] | activation [16] 0.914% | Potency [11]

CN(C)c1ccc(N=Nc2ccccc2)cc1
-40.3%: max response [5]
inactive: Potency [1] > 92 µM | Potency [13] | activation [14] 0.929% | outcome [6] | outcome [7] | outcome [9] | outcome [10] | Potency [11]

O=[N+]([O-])c1cccc(CCl)c1
active: Potency [20] 42.2 µM
inactive: Potency [17] > 92 µM | Potency [1] > 92 µM | Potency [2] | activation [14] 5.78% | outcome [15] | outcome [10] | activity change % (negative = inhibition) [12] -16.3% | activation [16] 1.19%

BrCC(Br)(Br)Br
inactive: Potency [2] | Potency [4] | Potency [18] | outcome [7] | outcome [9] | outcome [10]
active: Potency [20] 29.8 µM | Potency [19] 42.2 µM

c1ccc2c(c1)-c1cccc3c1c-2cc1ccccc13
active: Potency [20] 10.6 µM and 6.11 µM

N#C/C=C/C#N
active: activity change, negative = cytotoxicity [3] -156% | Potency [20] 37.6 µM
inactive: Potency [17] > 92 µM | Potency [1] > 92 µM | Potency [2] | outcome [15] | outcome [10] | activity change % (negative = inhibition) [12] -13.1% | Potency [11]

Oc1cc(Cl)c(Cl)c(Cl)c1
inactive: Potency [2] | Potency [13] | activation [14] 5.15% | outcome [9] | outcome [10]

[C-]1=CC=CC1.[C-]1=CC=CC1.[Cl-].[Cl-].[Ti+4]
inactive: Potency [2] | outcome [10]
active: activity change, negative = cytotoxicity [3] -86.5%

c1ccc2c(c1)ccc1cc3c(ccc4ccccc43)cc12
active: Potency [20] 2.37 µM

Nc1ccc(-c2ccc(N)c(Cl)c2)cc1Cl
active: Potency [3] 15.8 µM | Potency [4] 25.1 µM | Potency [20] 5.31 µM and 12.2 µM
inactive: Potency [17] > 92 µM | Potency [2] | Potency [13] | activation [14] -5.3% and -4.62% | outcome [7] | Potency [8] | outcome [10] | activity change % (negative = inhibition) [12] -10.6% and -0.523%

Oc1cc(Cl)c(Cl)c(Cl)c1Cl
active: Potency [17] 53.3 µM | Potency [20] 11.9 µM
inactive: Potency [13] | activation [14] 5.92%

Clc1ccc(C(c2ccccc2Cl)C(Cl)(Cl)Cl)cc1 (stereo not drawn)
active: Potency [20] 75 µM and 61.1 µM
inactive: Potency [17] > 92 µM | Potency [1] > 92 µM | Potency [13] | activation [14] 1.13% | outcome [15] | outcome [7] | Potency [8] | outcome [10] | activation [16] 3.52% and 5.2%
